# Measurements: PubChem BioAssay
# Inconclusive results are not listed. Activity calls are given as the source filed them.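 How the source made its calls, unless noted: active means viability at or below 10% of carrier control in both of two separate runs; inconclusive means viability at or below 10% in only one of the two runs; inactive means the rest.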
# Assays:
# [1] = reducers of endogenous Her2 protein level, primary screen, SKBR3 breast tumor cells, AlphaScreen, ATP viability (AID 461;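 active means Her2 level under about 52% in both replicate screens, with viability over 70% of control, limit read from the data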;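 on Her2 level: lower value means less Her2 protein in the cells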;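 on viability: percent of carrier control wells set as 100% viability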); details: 18-24 h, measured here: SKBR3 viability, ATP luminescence, at 10 µM
# [2] = biological target: Receptor tyrosine-protein kinase erbB-2 (Homo sapiens) (UniProt P04626); experiment: as above; details: 18-24 h, at 10 µM, stronger effect = lower value
# Chain of Receptor tyrosine-protein kinase erbB-2 (Homo sapiens) (P04626 whole entry, looked up): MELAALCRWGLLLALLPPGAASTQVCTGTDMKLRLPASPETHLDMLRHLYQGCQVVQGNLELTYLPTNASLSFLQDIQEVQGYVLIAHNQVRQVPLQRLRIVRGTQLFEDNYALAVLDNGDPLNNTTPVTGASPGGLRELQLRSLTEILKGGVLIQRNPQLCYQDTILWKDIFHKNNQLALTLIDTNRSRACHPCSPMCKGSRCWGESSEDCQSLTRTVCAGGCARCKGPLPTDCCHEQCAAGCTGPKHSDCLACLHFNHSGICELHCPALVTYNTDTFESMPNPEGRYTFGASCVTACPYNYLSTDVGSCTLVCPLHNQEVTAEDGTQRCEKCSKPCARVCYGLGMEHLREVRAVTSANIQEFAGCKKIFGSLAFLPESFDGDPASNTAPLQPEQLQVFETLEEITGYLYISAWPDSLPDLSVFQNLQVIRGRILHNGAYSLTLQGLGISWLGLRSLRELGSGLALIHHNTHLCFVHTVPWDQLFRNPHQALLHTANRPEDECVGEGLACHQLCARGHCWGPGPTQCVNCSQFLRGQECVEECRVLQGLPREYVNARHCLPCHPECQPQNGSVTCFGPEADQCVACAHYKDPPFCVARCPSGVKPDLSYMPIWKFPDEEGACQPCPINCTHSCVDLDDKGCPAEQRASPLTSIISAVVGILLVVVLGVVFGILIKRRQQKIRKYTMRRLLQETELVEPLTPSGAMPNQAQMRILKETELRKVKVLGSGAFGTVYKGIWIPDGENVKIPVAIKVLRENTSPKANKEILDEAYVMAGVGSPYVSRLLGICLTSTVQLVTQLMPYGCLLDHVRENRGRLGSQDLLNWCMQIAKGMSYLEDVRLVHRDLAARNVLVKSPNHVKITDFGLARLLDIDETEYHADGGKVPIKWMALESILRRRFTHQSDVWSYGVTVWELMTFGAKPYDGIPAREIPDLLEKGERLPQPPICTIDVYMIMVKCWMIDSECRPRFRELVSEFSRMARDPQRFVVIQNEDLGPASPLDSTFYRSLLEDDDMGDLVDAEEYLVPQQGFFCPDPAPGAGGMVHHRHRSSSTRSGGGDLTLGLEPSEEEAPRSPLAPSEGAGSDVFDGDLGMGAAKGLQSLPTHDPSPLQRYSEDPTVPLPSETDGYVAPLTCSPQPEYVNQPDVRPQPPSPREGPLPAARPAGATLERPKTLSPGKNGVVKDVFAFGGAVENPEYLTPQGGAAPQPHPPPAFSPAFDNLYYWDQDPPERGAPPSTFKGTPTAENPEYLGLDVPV
# [3] = SK-BR-3 cell growth inhibitors, pilot screen, 24 h, human (AID 572); details: SK-BR-3 viability, CellTiter-Glo luminescence, at 10 µM, stronger effect = lower value;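 further: compound exposure lasted between 18 and 24 h rather than exactly 24 h; 100% = carrier-treated control wells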
# [4] = HUVEC growth inhibition – cell-based, human, primary screen (AID 575;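 active means viability at or below 30% in both replicate assays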;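 further: 100% = median of untreated cell wells with 0.1% DMSO on each plate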); details: HUVEC proliferation, CellTiter-Glo luminescence, 72 h; at 10 µM; stronger effect = lower value
# [5] = growth inhibitors of H69AR lung tumor, primary screen, human, duplicate replicates (AID 580;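 active means viability at or under a set limit in both replicates, limit being median viability minus 3 SD, cut at about 48% in these data, passing the limit was not always enough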;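 further: 100% = mean luminescence of untreated wells and 0% = no signal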); details: H69AR lung tumor cells viability, ATP luminescence, 72 h; at 10 µM; stronger effect = lower value
# [6] = reversal of MRP1-mediated doxorubicin resistance, pilot screen, H69AR cells, doxorubicin co-treatment (AID 601;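 active means viability loss from added drug above about 55%, and viability with drug at most 40%, in both replicates, limit read from the data, passing the limit was not always enough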); details: CellTiter-Glo, 72 h, at 10 µM; for differential viability (reversal): stronger effect = higher value
# [7] = 384-well plate pilot, post-Golgi transport modulator project, inhibition of yeast transport mutant growth (AID 636; in the data active means inhibition above about 31%); details: absorbance 615 nm, about 18 h, stronger effect = higher value
# [8] = growth suppression of yeast trafficking mutant, preliminary HTS, modulators of trafficking downstream of Golgi apparatus project, 1536-format plate, OD 615 nm (AID 637; in the data active means inhibition above about 30%); details: yeast transport mutant growth, absorbance 615 nm, 18 h; stronger effect = higher value
# [9] = OD615 S. cerevisiae growth inhibition, permissive medium, pilot counter-assay, permissive growth control for S. cerevisiae lifespan shortening project (AID 705;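 active means growth inhibition above 25% in both replicates, a cutoff set 3 SD above the mean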); details: OD615, 24 h, at 10 µM, stronger effect = higher value
# [10] = Restrictive medium S. cerevisiae growth inhibition, OD615, pilot screen of yeast lifespan reduction project, restrictive growth control (AID 706;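 active means growth inhibition above a set limit, 3 SD over mean compound inhibition, in both replicates, cut at about 43% in these data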;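 further: modified DeaD lifespan yeast strain shifted to restrictive glucose medium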); details: OD615, 48 h, at 10 µM, stronger effect = higher value
# [11] = viability gain of MRP-1-high H69AR cells under doxorubicin, pilot screen, MRP-1 activator project, CellTiter-Glo, duplicate (AID 807;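 active means viability increase at or above a cutoff of the median across tested compounds plus 3 SD, cut at about 8.5% in these data, passing the limit was not always enough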;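 further: compound pretreatment 18-22 h then 72 h combined with doxorubicin; 0% = doxorubicin alone and 100% = vehicle without doxorubicin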); details: H69AR viability with doxorubicin, CellTiter-Glo luminescence; at 10 µM; stronger effect = higher value
# [12] = growth suppression of beta-catenin knockout HCT116, pilot screen, human colon tumor cells (AID 823;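 active means cell viability at or below a set limit in both duplicate runs, the limit being the all-compound median minus 4 SD, cut at about 23% in these data, passing the limit was not always enough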;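 further: 0% = wells killed by 20 µM Hyamine and 100% = untreated DMSO cell wells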); details: CellTiter-Glo, 60 h, at 10 µM, stronger effect = lower value
# [13] = growth suppression of PTEN-deleted HCT116, pilot screen, cell-based, HCT116 clonal line, CellTiter-Glo (AID 824;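 active means viability at or below 27.92% in each of two runs, the all-compound median minus 4 SD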;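 further: 0% = 20 µM Hyamine control and 100% = vehicle cell control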); details: 60 h, at 10 µM, stronger effect = lower value
# [14] = inhibitors of the yeast RAM network, pilot screen, dse1pr::URA3 reporter, 5-FOA selection (AID 869;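 active means inhibition over a set limit, the all-compound mean plus 3 SD, in both replicate runs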;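 further: 0% = DMSO wells with no growth and 100% = 10 µM 1-NA-PP1 with full growth; RAM network block rescues cells from 5-FOA so hits raise OD615 growth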); details: S. cerevisiae dse1pr::URA3 5-FOA growth, OD615, 2 d; at 10 µM; stronger effect = higher value; strain carries analog-sensitive mutant Cbk1 kinase
# [15] = RAM signaling pathway blockade in yeast – S. cerevisiae, Pdr1DBD-CYC8 efflux-inhibited sensitized strain, primary screen (AID 1298;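 active means RAM network inhibition above 8.4% in each of two replicates, 3 SD over the compound average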;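 further: 0% = DMSO untreated cells without growth and 100% = 10 µM 1-NA-PP1 full growth; higher means more yeast growth rescued from 5-FOA killing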); details: S. cerevisiae cbk1-as DSE1-URA3 strain, 5-FOA growth OD615, 2 d; at 50 µM; stronger effect = higher value
# [16] = H69AR cells + 2 uM doxorubicin, measured here: viability with 2 uM doxorubicin, stronger effect = lower value
# [17] = H69AR cells, compound alone cytotoxicity
Structure (SMILES),viability [1],Her2 level [2],viability [3],viability [4],viability [5],differential viability (reversal) ([6]; H69AR cells + 2 uM doxorubicin),"viability [6, 16]","viability [6, 17]",inhibition [7],inhibition [8],growth inhibition [9],growth inhibition [10],viability increase [11],viability [12],viability [13],inhibition [14],RAM network inhibition [15]
COc1cccc(C2C3=C(N=C4SCC(=O)N42)c2ccccc2CC3)c1OC (stereo not given),103%,115% (inactive),103% (inactive),65.7% (inactive),98.2% (inactive),19.8% (inactive),78.4%,98.2%,-1.69% (inactive),-6.83% (inactive),-15.1% (inactive),-9.8% (inactive),-1.55% (inactive),65.8% (inactive),68.5% (inactive),0.915% (inactive),5.99% (inactive)
Cc1nc2ccccc2c2oc(C(=O)N3CCN(C(=O)c4ccco4)CC3)cc12,79%,95.5% (inactive),79% (inactive),87.4% (inactive),83.1% (inactive),-0.275% (inactive),83.4%,83.1%,-2.69% (inactive),1.67% (inactive),-6.06% (inactive),2.71% (inactive),-5.18% (inactive),101% (inactive),107% (inactive),0.195% (inactive),2.11% (inactive)
CC(=O)c1ccc(NC(=O)C2CCN(S(=O)(=O)c3cccc4cccnc34)CC2)cc1,97.5%,117% (inactive),97.5% (inactive),100% (inactive),84.3% (inactive),-5.16% (inactive),89.4%,84.3%,-2.67% (inactive),-5% (inactive),-5.1% (inactive),-5.57% (inactive),-1.12% (inactive),107% (inactive),99.8% (inactive),1.35% (inactive),8.91% (inactive)
Cn1nnnc1SCC(=O)Nc1ccccc1C(=O)NCc1ccccc1,99%,98% (inactive),99% (inactive),108% (inactive),90.2% (inactive),-4.73% (inactive),94.9%,90.2%,-6.49% (inactive),-7.33% (inactive),-9.6% (inactive),4.06% (inactive),-2.1% (inactive),97.6% (inactive),97.8% (inactive),1.04% (inactive),7.35% (inactive)
CCC(C)C(=O)Nc1nc2c(s1)C(=O)CC(C)(C)C2 (stereo not given),120%,106% (inactive),120% (inactive),97.1% (inactive),89.5% (inactive),1.27% (inactive),88.3%,89.5%,-6.27% (inactive),-0.67% (inactive),-16.6% (inactive),-8.86% (inactive),0.25% (inactive),107% (inactive),97.5% (inactive),2.1% (inactive),1.9% (inactive)
COc1ccc(C(NC(=O)c2ccco2)c2ccc(OC)c(OC)c2)cc1 (stereo not given),93%,84% (inactive),93% (inactive),89.2% (inactive),96.2% (inactive),15.1% (inactive),81.1%,96.2%,-8.11% (inactive),-3.17% (inactive),-14.2% (inactive),-19.3% (inactive),-4.05% (inactive),98.2% (inactive),96.4% (inactive),1.3% (inactive),2.41% (inactive)
O=C(NCc1ccccc1)C1CCN(S(=O)(=O)c2cccc3cccnc23)CC1,96.5%,104% (inactive),96.5% (inactive),99% (inactive),98.2% (inactive),2.76% (inactive),95.4%,98.2%,0.67% (inactive),-2.79% (inactive),0.255% (inactive),-4.87% (inactive),-2.29% (inactive),99.2% (inactive),96.3% (inactive),1.52% (inactive),-0.57% (inactive)
O=C(c1cccc(F)c1)N1CCc2ccccc21,96.5%,80% (inactive),96.5% (inactive),91.2% (inactive),98.9% (inactive),3.25% (inactive),95.6%,98.9%,-5.14% (inactive),0.98% (inactive),-19.5% (inactive),-20.4% (inactive),-5.03% (inactive),86.3% (inactive),96% (inactive),0.88% (inactive),2.7% (inactive)
Cc1cc2ccccc2n1CCNC(=O)C1CC1,89.5%,81% (inactive),89.5% (inactive),89.8% (inactive),88.1% (inactive),-5.55% (inactive),93.6%,88.1%,-4.8% (inactive),4.67% (inactive),-2.51% (inactive),1.02% (inactive),-0.53% (inactive),98.3% (inactive),101% (inactive),0.66% (inactive),2.78% (inactive)
Nc1nc2n(n1)C(c1cccc(Br)c1)CC(c1ccccc1)N2 (stereo not given),93.5%,103% (inactive),93.5% (inactive),82% (inactive),88.8% (inactive),-9.83% (inactive),98.7%,88.8%,-3.33% (inactive),0.83% (inactive),-6.41% (inactive),12.7% (inactive),-1.81% (inactive),97.1% (inactive),86% (inactive),1.22% (inactive),12.1% (inactive)
c1ccc(N2CCN(Cc3cn4cccnc4n3)CC2)cc1,98%,94% (inactive),98% (inactive),97.2% (inactive),97.6% (inactive),3.72% (inactive),93.9%,97.6%,-2% (inactive),-6.07% (inactive),-10.3% (inactive),-6.25% (inactive),1.38% (inactive),98% (inactive),95.1% (inactive),0.465% (inactive),6.85% (inactive)
CC(C)(C)NC(=O)CC(CC(=O)O)c1ccccc1 (stereo not given),112%,117% (inactive),112% (inactive),110% (inactive),88.5% (inactive),-8.51% (inactive),97%,88.5%,-4.27% (inactive),7.67% (inactive),-11.7% (inactive),3.69% (inactive),-0.99% (inactive),106% (inactive),101% (inactive),2.61% (inactive),-1.67% (inactive)
CC(C)CNc1oc(-c2ccc(F)cc2)nc1C#N,108%,110% (inactive),108% (inactive),103% (inactive),94.2% (inactive),1.69% (inactive),92.5%,94.2%,-7.47% (inactive),-4.1% (inactive),-15.3% (inactive),-11.5% (inactive),1.69% (inactive),101% (inactive),84.7% (inactive),0.19% (inactive),5.05% (inactive)
O=C(C1CCN(c2nnc(-n3cccc3)s2)CC1)N1CCOCC1,84%,80% (inactive),84% (inactive),86.2% (inactive),87.5% (inactive),0.17% (inactive),87.3%,87.5%,-5.2% (inactive),-1.67% (inactive),-0.63% (inactive),-1.73% (inactive),0.27% (inactive),101% (inactive),96.7% (inactive),1.83% (inactive),6.37% (inactive)
Cc1nnc(NC(=O)c2ccco2)s1,98.5%,92.5% (inactive),98.5% (inactive),98.6% (inactive),104% (inactive),7.39% (inactive),96.3%,104%,-4.13% (inactive),7.21% (inactive),-10.1% (inactive),-8.55% (inactive),4.22% (inactive),94.9% (inactive),97.2% (inactive),0.67% (inactive),0.21% (inactive)
CN(C)CCCNC(=O)CCC1CCCCC1,93%,78% (inactive),93% (inactive),101% (inactive),94% (inactive),9.09% (inactive),84.9%,94%,-7.16% (inactive),1.17% (inactive),-1.1% (inactive),-3.73% (inactive),0.26% (inactive),99.5% (inactive),107% (inactive),0.2% (inactive),6.01% (inactive)
CC1CCCC(N2CCN(C(=O)c3ccc(F)cc3)CC2)C1 (stereo not given),95%,109% (inactive),95% (inactive),75.4% (inactive),91.3% (inactive),1.66% (inactive),89.6%,91.3%,1.2% (inactive),3.5% (inactive),-0.99% (inactive),-4.36% (inactive),-0.74% (inactive),101% (inactive),98.5% (inactive),0.22% (inactive),-0.84% (inactive)
Cc1nc2sc(C(c3cccs3)N3CC(C)CC(C)C3)c(O)n2n1 (stereo not given),89.5%,92% (inactive),89.5% (inactive),108% (inactive),95.2% (inactive),1.38% (inactive),93.8%,95.2%,-0.27% (inactive),8.85% (inactive),-11.2% (inactive),-10.1% (inactive),-2.1% (inactive),107% (inactive),95.2% (inactive),1.53% (inactive),5.64% (inactive)
C=CCSc1nc2sc(C)c(C)c2c(=O)[nH]1,97.5%,107% (inactive),97.5% (inactive),83.3% (inactive),90.7% (inactive),9.9% (inactive),80.8%,90.7%,-5.87% (inactive),-10.3% (inactive),-7.21% (inactive),-12.2% (inactive),0.97% (inactive),109% (inactive),89% (inactive),1.19% (inactive),4.66% (inactive)
COCCCN1C(=O)C(=O)/C(=C(/O)c2ccc(OCC(C)C)cc2C)C1c1cccnc1 (stereo not given),109%,110% (inactive),109% (inactive),104% (inactive),98.1% (inactive),1.47% (inactive),96.6%,98.1%,-2.21% (inactive),-2.67% (inactive),-1.21% (inactive),15.7% (inactive),0.13% (inactive),106% (inactive),95.6% (inactive),0.48% (inactive),2.11% (inactive)
